Experimental data from PubChem BioAssay (NCI).
Compounds without any hit were thinned out: in the full panel of roughly 79,000, 15% have a hit. Calls of active or inactive are those of the source. Cut-off read from the data, not from the text of the source: active = growth inhibition above about 70%; inactive = the rest.

Columns and labels:
[1] = NCI Yeast Anticancer Drug Screen. Data for the mec2-1 strain (AID 157); conditions: S. cerevisiae mec2-1 strain, stronger effect = higher value
Procedure, shortened: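 Using mec2-1 yeast: add compound, measure growth, express inhibition versus vehicle-treated cultures.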

[2] = NCI Yeast Anticancer Drug Screen. Data for the sgs1 mgt1 strain (AID 161);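 note: 0% = growth of cultures given vehicle only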; conditions: S. cerevisiae sgs1 mgt1 strain, stronger effect = higher value
Procedure, shortened: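 Yeast cells carrying a defined DNA-repair defect were exposed to test compounds. Growth inhibition was measured relative to vehicle-treated controls.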

[3] = NCI Yeast Anticancer Drug Screen. Data for the CLN2oe strain (AID 163);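 note: 0% = growth of vehicle-only control cultures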; conditions: S. cerevisiae CLN2oe strain, stronger effect = higher value
Procedure, shortened: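 Whole-cell yeast growth assay. A strain engineered for altered cell-cycle control received compound, and inhibition relative to vehicle-treated cultures was recorded.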

[4] = NCI Yeast Anticancer Drug Screen. Data for the cln2 rad14 strain (AID 165);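 note: 0% = growth equal to vehicle treated cultures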; conditions: S. cerevisiae cln2 rad14 strain, stronger effect = higher value
Procedure, shortened: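 Yeast strain cln2 rad14, bearing defects in cell cycle control and DNA repair, serves as the test system; values reflect growth inhibition compared with vehicle.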

[5] = NCI Yeast Anticancer Drug Screen. Data for the bub3 strain (AID 167); conditions: S. cerevisiae bub3 mutant strain, stronger effect = higher value
Procedure, shortened: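 Growth of a checkpoint-deficient yeast mutant is measured after compound exposure. Values represent inhibition relative to vehicle.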

[6] = NCI Yeast Anticancer Drug Screen. Data for the wt2 strain (AID 169);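 note: 0% = growth of vehicle-treated yeast cultures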; conditions: S. cerevisiae wt2 strain growth inhibition, stronger effect = higher value
Procedure, shortened: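 Treated yeast vs. vehicle-treated yeast: growth inhibition determined.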

[7] = NCI Yeast Anticancer Drug Screen. Data for the mlh1 strain (AID 171);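 note: 0% = growth of vehicle-treated control cultures of the same strain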; conditions: S. cerevisiae mlh1 strain growth inhibition, stronger effect = higher value
Procedure, shortened: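 A yeast strain with a defined genetic lesion serves as the test organism. Cultures receive compound or vehicle, and growth is measured.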

[8] = NCI Yeast Anticancer Drug Screen. Data for the sgs1 strain (AID 173);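 note: 0% = growth of vehicle-only control cultures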; conditions: S. cerevisiae sgs1 mutant, stronger effect = higher value
Procedure, shortened: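 A genetically defined yeast mutant is incubated with the test compound, and its growth is compared to that of the same strain given vehicle.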

[9] = NCI Yeast Anticancer Drug Screen. Data for the mlh1 rad18 strain (AID 175); conditions: S. cerevisiae mlh1 rad18 strain growth inhibition, stronger effect = higher value
Procedure, shortened: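 Steps: expose repair-defective yeast to compound; measure growth; express inhibition against vehicle-treated controls.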

[10] = NCI Yeast Anticancer Drug Screen. Data for the rad18 strain (AID 177); conditions: S. cerevisiae rad18 mutant growth inhibition, stronger effect = higher value
Procedure, shortened: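 Measured value is growth inhibition of a yeast strain bearing a DNA repair alteration, referenced to vehicle-treated cells.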

[11] = NCI Yeast Anticancer Drug Screen. Data for the rad52 strain (AID 147);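 note: 0% = growth of vehicle-treated control cultures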; conditions: S. cerevisiae rad52 mutant growth inhibition, stronger effect = higher value
Procedure, shortened: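 Here a repair-compromised yeast strain receives each compound; its growth is then quantified and normalised to vehicle-only controls.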

[12] = NCI Yeast Anticancer Drug Screen. Data for the wt1 strain (AID 149);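 note: 0% = growth of vehicle-treated wt1 cultures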; conditions: S. cerevisiae wt1 strain (SPY 50644) growth inhibition, stronger effect = higher value
Procedure, shortened: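 Readout: yeast growth inhibition, normalised to vehicle controls, in the wt1 strain exposed to test compounds.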

[13] = NCI Yeast Anticancer Drug Screen. Data for the rad50EPP+ strain (AID 151);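 note: 0% = growth of vehicle-treated control cultures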; conditions: S. cerevisiae rad50 mutant strain, stronger effect = higher value
Procedure, shortened: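 Read-out is yeast growth inhibition relative to vehicle; cells used were the rad50EPP+ strain.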

[14] = NCI Yeast Anticancer Drug Screen. Data for the mgt1 strain (AID 153); conditions: S. cerevisiae mgt1 mutant growth inhibition, stronger effect = higher value
Procedure, shortened: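 Measured: inhibition of mgt1 yeast growth by compound, normalized to vehicle-treated cultures.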

[15] = NCI Yeast Anticancer Drug Screen. Data for the rad50 strain (AID 155);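 note: 0% = growth of vehicle-only cultures of the same strain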; conditions: S. cerevisiae rad50 strain growth inhibition, stronger effect = higher value
Procedure, shortened: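 Compounds were tested on a yeast strain with an engineered DNA damage repair alteration; the reported value is growth inhibition normalised to vehicle treatment.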

[16] = at 5.0 µM (retest, dose inferred, filed as 0.5)
[17] = at 50.0 µM (retest, dose inferred, filed as 5.0)

Measured: growth inhibition

Nc1ncncc1C(C1=C(O)COC1=O)C1=C(O)COC1=O
inactive: [1]; [16] -15% | [1]; at 11.0 µM 8% | [1]; at 33.0 µM 8% | [1]; [17] -16% | [1]; at 50.0 µM 5.95% | [1]; at 100.0 µM 0% | [2]; [16] -10% | [2]; [17] 13% | [2]; at 50.0 µM 8% | [3]; at 1.2 µM -7% | [3]; at 3.7 µM -16% | [3]; at 11.0 µM -6% | [3]; at 33.0 µM -8% | [3]; at 100.0 µM -8% | [4]; [16] -5% | [4]; [17] 0% | [4]; at 50.0 µM 35.1% | [5]; at 1.2 µM -2% | [5]; at 3.7 µM -1% | [5]; [16] 1% | [5]; at 11.0 µM -1% | [5]; at 33.0 µM -2% | [5]; [17] 19% | [5]; at 50.0 µM -6.55% | [5]; at 100.0 µM -8% | [6]; at 1.2 µM 1% | [6]; at 3.7 µM 1% | [6]; at 11.0 µM -1% | [6]; at 33.0 µM 0% | [6]; at 100.0 µM 1% | [7]; at 1.2 µM 4% | [7]; at 3.7 µM 1% | [7]; at 11.0 µM 3% | [7]; at 33.0 µM 3% | [7]; at 100.0 µM 0% | [8]; at 1.2 µM 3% | [8]; at 3.7 µM 3% | [8]; at 11.0 µM 3% | [8]; at 33.0 µM 2% | [8]; at 100.0 µM -1% | [9]; [16] 2% | [9]; [17] 57% | [9]; at 50.0 µM 4.8% | [10]; at 1.2 µM 1% | [10]; at 3.7 µM 0% | [10]; at 11.0 µM -1% | [10]; at 33.0 µM -3% | [10]; at 100.0 µM -4%

COc1ccc2nc3cccc([N+](=O)[O-])c3c(NCCN(CCO)CCO)c2c1
inactive: [12]; at 1.2 µM -2% | [12]; at 3.7 µM 6% | [12]; at 11.0 µM 31% | [13]; at 1.2 µM 3% | [13]; at 3.7 µM 13% | [13]; at 11.0 µM 44% | [14]; at 1.2 µM -3% | [14]; at 3.7 µM 2% | [14]; at 11.0 µM 29% | [15]; at 1.2 µM 43% | [15]; [16] 42% | [1]; at 1.2 µM 14% | [1]; [16] 13% | [2]; at 50.0 µM 69.5% | [5]; at 1.2 µM -13% | [5]; at 3.7 µM -18% | [5]; [16] -41% | [5]; at 11.0 µM -2% | [5]; at 33.0 µM 52% | [5]; at 50.0 µM 43.6% | [6]; at 1.2 µM -2% | [6]; at 3.7 µM -1% | [6]; at 11.0 µM 11% | [6]; at 33.0 µM 53% | [7]; at 1.2 µM 5% | [7]; at 3.7 µM 25% | [7]; at 11.0 µM 61% | [9]; [16] 68%
active: [11]; at 1.2 µM 75% | [11]; at 3.7 µM 92% | [11]; at 11.0 µM 94% | [11]; at 33.0 µM 96% | [11]; at 100.0 µM 96% | [12]; at 33.0 µM 73% | [12]; at 100.0 µM 77% | [13]; at 33.0 µM 78% | [13]; at 100.0 µM 94% | [14]; at 33.0 µM 71% | [14]; at 100.0 µM 75% | [15]; at 3.7 µM 81% | [15]; at 11.0 µM 91% | [15]; at 33.0 µM 94% | [15]; [17] 96% | [15]; at 50.0 µM 81.2% | [15]; at 100.0 µM 94% | [1]; at 3.7 µM 82% | [1]; at 11.0 µM 95% | [1]; at 33.0 µM 97% | [1]; [17] 97% | [1]; at 50.0 µM 86.2% | [1]; at 100.0 µM 97% | [2]; [16] 78% | [2]; [17] 94% | [4]; [16] 81% | [4]; [17] 96% | [4]; at 50.0 µM 83.2% | [5]; [17] 86% | [5]; at 100.0 µM 96% | [6]; at 100.0 µM 93% | [7]; at 33.0 µM 84% | [7]; at 100.0 µM 86% | [8]; at 1.2 µM 80% | [8]; at 3.7 µM 90% | [8]; at 11.0 µM 93% | [8]; at 33.0 µM 95% | [8]; at 100.0 µM 96% | [9]; [17] 97% | [9]; at 50.0 µM 74.5% | [10]; at 1.2 µM 94% | [10]; at 3.7 µM 96% | [10]; at 11.0 µM 96% | [10]; at 33.0 µM 95% | [10]; at 100.0 µM 95%

CCCS(=O)(=O)Nc1ccc(Nc2c3ccccc3nc3ccccc23)c(OC)c1
inactive: [11]; at 1.2 µM 20% | [11]; at 3.7 µM 64% | [12]; at 1.2 µM -70% | [12]; at 3.7 µM -55% | [12]; at 11.0 µM -64% | [12]; at 33.0 µM -35% | [12]; at 100.0 µM 66% | [13]; at 1.2 µM -32% | [13]; at 3.7 µM -21% | [13]; at 11.0 µM -20% | [13]; at 33.0 µM 16% | [13]; at 100.0 µM 69% | [14]; at 1.2 µM -21% | [14]; at 3.7 µM -64% | [14]; at 11.0 µM -52% | [14]; at 33.0 µM -10% | [15]; at 1.2 µM 14% | [15]; at 3.7 µM 59% | [15]; at 50.0 µM 7.1% | [1]; at 1.2 µM -59% | [1]; at 3.7 µM -88% | [1]; [16] 2% | [1]; at 11.0 µM -60% | [1]; at 33.0 µM 33% | [1]; at 50.0 µM 12.8% | [2]; [16] 36% | [3]; at 1.2 µM -9% | [3]; at 3.7 µM -14% | [3]; at 11.0 µM -11% | [3]; at 33.0 µM 21% | [3]; at 100.0 µM 67% | [4]; [16] 34% | [4]; at 50.0 µM 52% | [5]; at 1.2 µM -67% | [5]; at 3.7 µM -49% | [5]; [16] 40% | [5]; at 11.0 µM -45% | [5]; at 33.0 µM -16% | [5]; at 50.0 µM 37.6% | [5]; at 100.0 µM 65% | [6]; at 1.2 µM -37% | [6]; at 3.7 µM -40% | [6]; at 11.0 µM -41% | [6]; at 33.0 µM -10% | [6]; at 100.0 µM 69% | [7]; at 1.2 µM -85% | [7]; at 3.7 µM -74% | [7]; at 11.0 µM -45% | [7]; at 33.0 µM 9% | [8]; at 1.2 µM -45% | [8]; at 3.7 µM -47% | [8]; at 11.0 µM -41% | [8]; at 33.0 µM 7% | [9]; [16] 66% | [9]; at 50.0 µM 29.4% | [10]; at 1.2 µM -58% | [10]; at 3.7 µM -63% | [10]; at 11.0 µM -43% | [10]; at 33.0 µM -10%
active: [11]; at 11.0 µM 82% | [11]; at 33.0 µM 87% | [11]; at 100.0 µM 93% | [14]; at 100.0 µM 73% | [15]; [16] 79% | [15]; at 11.0 µM 84% | [15]; at 33.0 µM 90% | [15]; [17] 98% | [15]; at 100.0 µM 91% | [1]; [17] 99% | [1]; at 100.0 µM 85% | [2]; [17] 99% | [2]; at 50.0 µM 82.8% | [4]; [17] 98% | [5]; [17] 98% | [7]; at 100.0 µM 74% | [8]; at 100.0 µM 77% | [9]; [17] 98% | [10]; at 100.0 µM 75%
